Laboratory results taken from PubChem BioAssay.
Values without a mark were called inactive. The rule behind the calls is not given here.

target: Pantothenate synthetase (Mycobacterium tuberculosis (strain ATCC 25618 / H37Rv)) (UniProt P9WIL5); assay: Recombinant Mtb pantothenate synthetase (PanC) inhibitors, coupled enzyme, confirmatory (AID 375); details: coupled enzyme assay; at 10 µM, stronger effect = higher value;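 note: 0% = full reaction with vehicle and 100% = no enzyme background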
Sequence (P9WIL5 whole entry, looked up): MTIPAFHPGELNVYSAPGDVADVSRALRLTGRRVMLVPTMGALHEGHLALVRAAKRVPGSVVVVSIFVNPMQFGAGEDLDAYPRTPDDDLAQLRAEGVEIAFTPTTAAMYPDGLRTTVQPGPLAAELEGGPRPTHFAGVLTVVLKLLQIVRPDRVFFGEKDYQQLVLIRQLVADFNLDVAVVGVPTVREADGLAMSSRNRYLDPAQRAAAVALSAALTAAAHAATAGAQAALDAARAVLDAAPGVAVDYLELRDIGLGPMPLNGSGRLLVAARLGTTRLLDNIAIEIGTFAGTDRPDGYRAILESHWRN

SMILES	inhibition
CCOC(=O)N1CCN(C(=O)CSc2nnc(COc3ccccc3)o2)CC1	2%
Cc1ccc(OCC2Cn3c(nc4c3c(=O)n(C)c(=O)n4C)O2)cc1 (configuration not stated)	0%
Cc1nnc(NC(=O)CSc2cn(CCNC(=O)c3ccccc3)c3ccccc23)s1	0%
O=C(CSc1nnc(-c2cccs2)o1)N1CCOCC1	0%
CCc1c(C)nc2ncnn2c1NCCc1ccc(OC)c(OC)c1	0%
OCC(O)CN1CCN(c2ccccc2)CC1 (configuration not stated)	0%
Cc1cccc(-n2ncc(C#N)c2N)c1	1%
O=C(CSc1nnc(-c2ccccc2)c(-c2ccccc2)n1)N1CCOCC1	0%
O=C(O)CCn1c(=O)c2ccccc2c2ccccc2c1=O	1%
CCCCN1C(=O)C2C(C(=O)Nc3cccc(OC)c3)C3C=CC2(O3)C1C(=O)NC1CCCCC1C (configuration not stated)	0%
CC(=O)c1nnn(-c2nc(N3CCCC3)nc(N(c3ccccc3)c3ccccc3)n2)c1C	0%
O=C1C2ON(c3ccc(Cl)cc3)C(c3ccco3)C2C(=O)N1c1ccccc1 (configuration not stated)	0%
O=C(Nc1cccnc1)c1ccc2c(c1)OCO2	0%
CC(=O)Nc1sc2c(c1C#N)CCCCC2	7%
CC1=CCC2C(=O)N(c3nc(C)cc(C)n3)C(=O)C2C1 (configuration not stated)	0%
O=C(CSc1nnc(Cn2c(=O)sc3ccccc32)n1-c1ccccc1)Nc1nccs1	1%
Cc1cc(C(=O)CSCCCn2c(=O)[nH]c3ccccc32)c(C)n1C	2%
